These results are taken from PubChem BioAssay (Tox21).

Test [1] can be described thus: qHTS assay to identify aromatase inhibitors - cell viability counter screen (AID 743084).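 Further: cells stimulated with testosterone during compound exposure; nearly all actives have a fitted effect of over 55% in size.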 Further: potency means the concentration at half of the fitted maximal effect. The note with it: MCF-7 aro ERE viability, CellTiter-Fluor, 24 h; series mostly up to 70.3 µM.
The target of test [2] is Aryl hydrocarbon receptor (Homo sapiens) (UniProt P35869). Kind of test: qHTS assay to identify small molecule that activate the aryl hydrocarbon receptor (AhR) signaling pathway (AID 743085). Further: nearly all actives have a fitted effect of over 15% in size. Further: potency means the concentration at half of the fitted maximal effect.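 On activation: HG2L7.5c1 human HepG2 liver cells with stably integrated DRE-driven firefly reporter.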 The note with it: HepG2 AhR-luc (HG2L7.5c1), luciferase, 24 h; series mostly up to 70.3 µM. The method, boiled down: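 A multiplexed format paired cell viability (CellTiter-Fluor fluorescence) with AhR-dependent luciferase output (ONE-Glo luminescence) in the same wells of HepG2 DRE-luc cells after 24 h compound exposure at 37C.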
Chain of Aryl hydrocarbon receptor (Homo sapiens) (P35869 whole entry, looked up): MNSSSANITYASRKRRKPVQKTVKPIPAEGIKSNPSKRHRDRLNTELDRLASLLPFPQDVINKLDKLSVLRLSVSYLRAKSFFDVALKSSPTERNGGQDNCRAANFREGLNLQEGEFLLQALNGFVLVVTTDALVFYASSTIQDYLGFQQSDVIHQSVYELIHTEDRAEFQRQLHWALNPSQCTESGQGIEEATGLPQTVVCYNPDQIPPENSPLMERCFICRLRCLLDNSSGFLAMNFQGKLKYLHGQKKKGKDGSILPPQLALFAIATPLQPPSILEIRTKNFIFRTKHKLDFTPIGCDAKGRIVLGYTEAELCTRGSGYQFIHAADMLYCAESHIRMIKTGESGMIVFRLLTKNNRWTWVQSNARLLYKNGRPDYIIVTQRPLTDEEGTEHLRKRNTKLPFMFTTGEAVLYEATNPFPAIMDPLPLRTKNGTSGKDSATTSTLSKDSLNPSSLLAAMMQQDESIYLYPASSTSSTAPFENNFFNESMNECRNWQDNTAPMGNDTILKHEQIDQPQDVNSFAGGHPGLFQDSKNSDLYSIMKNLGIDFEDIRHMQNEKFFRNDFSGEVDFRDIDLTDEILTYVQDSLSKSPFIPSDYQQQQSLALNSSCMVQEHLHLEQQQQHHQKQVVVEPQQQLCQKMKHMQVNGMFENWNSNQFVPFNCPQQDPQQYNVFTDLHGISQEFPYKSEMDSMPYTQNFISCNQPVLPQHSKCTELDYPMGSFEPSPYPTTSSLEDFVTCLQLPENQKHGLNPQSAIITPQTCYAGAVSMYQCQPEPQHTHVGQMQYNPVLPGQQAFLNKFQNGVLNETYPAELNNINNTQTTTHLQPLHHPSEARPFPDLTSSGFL
For orientation: Quantitative high-throughput screening tests each substance at several concentrations.

Test [3] is described as follows: qHTS assay to identify small molecule that activate the aryl hydrocarbon receptor (AhR) signaling pathway - cell viability counter screen (AID 743086).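 Further: HepG2 liver cells carrying the AhR DRE luciferase reporter; nearly all actives have a fitted effect of over 45% in size.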 The note with it: HepG2-AhR-luc viability, CellTiter-Fluor, 24 h; series mostly up to 70.3 µM. The method, boiled down: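 HepG2-AhR-luc (HG2L7.5c1) cells, 4000/well, were preincubated 5 h at 37C, exposed to compound in qHTS format for 24 hr at 37C, then given CellTiter-Fluor for 30 min; viability was read as fluorescence in the reporter wells.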

Test [4] can be described thus: qHTS assay to identify small molecule antagonists of the peroxisome proliferator-activated receptor gamma (PPARg) signaling pathway - cell viability counter screen (AID 743194). Further: nearly all actives have a fitted effect of over 55% in size. As to conditions: PPARg-bla HEK293H viability, CellTiter-Glo luminescence, 17 h, co-treated with 50 nM rosiglitazone; series mostly up to 62.6 µM. The method, boiled down:
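PPARg-UAS-bla HEK293H cells were plated, rested 5 h at 37 C, then treated with compounds plus rosiglitazone (50 nM final) for 17 h at 37 C; viability was then read by CellTiter-Glo luminescence after 30 min at room temperature.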

Test [5] in a line: qHTS assay for small molecule agonists of the antioxidant response element (ARE) signaling pathway (AID 743202; active means well fitted activation curve with a large enough effect in the signal ratio in the repeat runs, not every such curve was filed as active; the % refers to the signal ratio; further: potency means the concentration at half of the fitted maximal effect). The note with it: HepG2 ARE-bla reporter, beta-lactamase FRET, 16 h; series mostly up to 73.3 µM. The method, boiled down: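 Read-out: LiveBLAzer B/G FRET substrate fluorescence after 2 h at room temperature, following 16 h compound treatment at 37 C of HepG2 cells carrying an ARE-driven beta-lactamase reporter.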

The nature of test [6]: qHTS assay for small molecule agonists of the antioxidant response element (ARE) signaling pathway - cell viability counter screen (AID 743203; calls by dose curve; further: nearly all actives have a fitted effect of over 55% in size). As to conditions: ARE-bla HepG2 viability, CellTiter-Glo luminescence, 16 h; series mostly up to 73.3 µM. The method, boiled down: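 Following 16 hrs of compound treatment at 37C, HepG2 cells with an ARE-controlled beta-lactamase gene were lysed with CellTiter-Glo. Luminescence was read after 30 min at room temperature.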

Test [7] in a line: qHTS assay for small molecule activators of the heat shock response signaling pathway - cell viability counter screen (AID 743209). Further: nearly all actives have a fitted effect of over 50% in size. The note with it: HSE-bla HeLa viability, CellTiter-Glo luminescence, 5 h; series mostly up to 62.6 µM. The gist of the method:
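Readout: CellTiter-Glo luminescence, 30 min at room temperature. System: HSE-bla HeLa cells, 1500/well, plated overnight. Treatment: compounds in DMSO, 5 h at 37 C.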

The nature of test [8]: qHTS assay for small molecule activators of the heat shock response signaling pathway (AID 743210; active means well fitted activation curve with a large enough effect in the signal ratio in the repeat runs, with a control signal flat, not every such curve was filed as active; the % refers to the signal ratio). The note with it: HeLa HSE-bla reporter, beta-lactamase ratio, 5 h; series mostly up to 62.6 µM. The method, boiled down:
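HSE-bla HeLa cells (beta-lactamase reporter under heat shock response elements) were exposed to compounds for 5 h at 37 C, then loaded with LiveBLAzer B/G FRET substrate for 2.5 h at room temperature before fluorescence reading.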

Test [9] addresses Peroxisome proliferator-activated receptor gamma (Homo sapiens) (UniProt P37231). In words: qHTS assay to identify small molecule agonists of the peroxisome proliferator-activated receptor gamma (PPARg) signaling pathway (AID 743094; active means well fitted activation curve with a large enough effect in the signal ratio in the repeat runs, not every such curve was filed as active; the % refers to the signal ratio; further: potency means the concentration at half of the fitted maximal effect). As to conditions: HEK293H PPARg-UAS-bla, beta-lactamase FRET ratio, 17 h; series mostly up to 57 µM. The gist of the method: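 Compounds dissolved in DMSO were added to PPARg UAS-bla HEK293H cells for 17 h at 37C, and reporter expression was quantified by fluorescence intensity after 1 h with LiveBLAzer B/G FRET substrate.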

Test [10] has the same target. Kind of test: qHTS assay to identify small molecule antagonists of the peroxisome proliferator-activated receptor gamma (PPARg) signaling pathway (AID 743191; calls by dose curve; further: nearly all actives have a fitted effect of over 30% in size). The note with it: HEK293H PPARg-UAS-bla, beta-lactamase ratio, antagonist, 17 h; series mostly up to 62.6 µM. The gist of the method:
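GeneBLAzer PPARg UAS-bla HEK293H cells carrying a UAS-driven beta-lactamase reporter were plated at 3000 cells/well, preincubated 5 h at 37C, then given compound for 17 h at 37C; LiveBLAzer B/G FRET substrate was read after 1 h at room temperature.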

Results filed as inconclusive are left out. Calls of active or inactive are those of the source. Unless noted, the call rests on the fitted dose curve; in most records, active means well fitted curve in the direction sought with a large enough effect in the repeat runs; inconclusive means weak or mixed curves; inactive means no such curve, though single readings can be large; an effect the other way counts as inactive or inconclusive.

Chain of Peroxisome proliferator-activated receptor gamma (Homo sapiens) (P37231 whole entry, looked up): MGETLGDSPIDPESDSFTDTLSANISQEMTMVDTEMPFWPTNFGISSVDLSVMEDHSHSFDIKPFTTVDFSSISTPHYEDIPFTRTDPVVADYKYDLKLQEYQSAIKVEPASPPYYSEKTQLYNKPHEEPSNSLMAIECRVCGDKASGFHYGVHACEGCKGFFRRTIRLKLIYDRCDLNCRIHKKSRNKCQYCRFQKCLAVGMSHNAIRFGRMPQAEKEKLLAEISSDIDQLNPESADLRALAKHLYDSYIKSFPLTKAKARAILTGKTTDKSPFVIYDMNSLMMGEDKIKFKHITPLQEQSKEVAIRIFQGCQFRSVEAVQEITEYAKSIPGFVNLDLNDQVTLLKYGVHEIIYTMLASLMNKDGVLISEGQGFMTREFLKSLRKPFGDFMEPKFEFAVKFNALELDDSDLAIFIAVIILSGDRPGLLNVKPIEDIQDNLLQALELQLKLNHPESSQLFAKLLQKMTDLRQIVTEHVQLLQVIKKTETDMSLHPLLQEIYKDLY

Turning to `C=C1[C@H]2CC[C@@H]3[C@H]2C(C)(C)CCC[C@]13C`, the Potency entry in test [1], in [2], in test [3], in test [4], in test [5] and in [6] was “inactive” each time. The Potency entry in test [7] and in test [8] was “inactive” throughout.
As to `CC(CC=O)c1ccccc1` (centres undefined), the Potency entry in [1], in test [2], in test [9], in test [10], in [4] and in test [5] was “inactive” in each case. In addition, the Potency result in test [6], in [7] and in test [8] was “inactive” each time.
Consider `C[C@H]1C[C@H]2[C@@H]3CCC4=CC(=O)C=C[C@]4(C)[C@@]3(Cl)[C@@H](O)C[C@]2(C)[C@@]1(O)C(=O)CO`, for which the Potency entry in test [1], in test [2], in test [9], in [4], in test [5] and in test [6] was “inactive” each time. Besides, the Potency entry in test [7] and in [8] was “inactive” throughout.
On to `CO[C@@H]1[C@H](OC(=O)/C=C/C=C/C=C/C=C/C(=O)O)CC[C@]2(CO2)[C@H]1[C@@]1(C)O[C@@H]1CC=C(C)C`, for which the Potency entry in test [1], in [2], in test [9], in [4], in [6] and in test [7] was “inactive” each time. Moreover, in test [5], the Potency is 24.3 µM (active).
In the case of `CCCCC(CC)COC(=O)CCCCCCCCC(=O)OCC(CC)CCCC` (centres undefined), the Potency result in [1], in test [2], in [9], in test [10], in test [4] and in test [5] was “inactive” each time. For the same compound, the Potency entry in test [6], in [7] and in test [8] was “inactive” throughout.
For `CCNc1cc(O)ccc1C`, the Potency result in [1], in test [3], in [4], in test [6], in [7] and in test [8] was “inactive” in each case. For the same compound, in test [2], the Potency was 30.3 µM (active).
Regarding `Cc1cccc(Nc2ccccc2)c1`, the Potency entry in test [1], in test [2], in [3], in test [5], in test [6] and in test [7] was “inactive” throughout. For the same compound, in test [8], the Potency result is “inactive”.
Consider `Clc1ccc(Cn2c(CN3CCCC3)nc3ccccc32)cc1`, for which the Potency result in test [1], in test [2], in test [9], in test [4], in [6] and in [7] was “inactive” in each case.
For the compound `Cc1oc(-c2ccccc2)nc1CCOc1cccc2c1ccn2CCC(=O)O`, the Potency is 27.3 µM (active) in test [1] and 0.0174 µM (active) in [9]. The Potency entry in test [2], in test [4], in test [6], in [7] and in [8] was “inactive” in each case.
For the compound `CCCCCCCC/C=C\CCCCCCCC(=O)OCC`, the Potency entry in [1], in test [2], in test [3], in [6], in [7] and in test [8] was “inactive” throughout.
As for `N=c1ccn2c(n1)O[C@H]1[C@H](O)[C@@H](CO)O[C@H]12`, the Potency entry in [1], in [2], in [3], in test [4], in test [6] and in [7] was “inactive” in each case. The Potency result in test [8] is “inactive”.
With `COc1cccc(N(C)C(=S)Oc2ccc3c(c2)CCCC3)n1`, the Potency entry in [1], in [2], in test [3], in test [4], in test [6] and in test [7] was “inactive” in each case.
For `CCOc1ccc(N)c([N+](=O)[O-])c1`, the Potency result in test [1], in test [2], in test [9], in [10], in [4] and in test [6] was “inactive” each time. For the same compound, the Potency entry in test [7] and in [8] was “inactive” in each case.
In the case of `CCCCCCCCCCCC(=O)OC[C@@H](O)[C@H]1OC[C@H](OCCO)[C@H]1OCCO`, the Potency entry in [1], in [2], in test [9], in test [10], in test [4] and in test [6] was “inactive” in each case. The Potency result in test [7] was “inactive”.
For `CCCCc1ncc(/C=C(\Cc2cccs2)C(=O)O)n1Cc1ccc(C(=O)O)cc1`, the Potency result in [1], in [2], in test [3], in [4] and in test [7] was “inactive” each time.
As to `COS(=O)(=O)C(F)(F)F`, the Potency entry in test [1], in test [2], in [9], in [4], in test [5] and in test [6] was “inactive” each time. In test [7], the Potency entry is “inactive”.
